Experimental data as given in PubChem BioAssay AID1159580 (chemical genetic matrix, 2015).
Several values for one entry are separate records, joined by “and”; a condition that tells them apart may be missing. Identical values can stand only once. Hit rate of the full screen: of about 5,500 compounds, about 2,000 (36%) were called active. Inconclusive results (about 18%) are left out. Rule as the data show it: active = normalized growth mostly below about 0.91 (no sharp cut-off); inconclusive = no clear call, values can overlap the other calls; inactive = mostly above about 0.92. This is one part of the list. Where a SMILES comes first, the peptide text is derived from it. Bridges are numbered along the chain shown (N, C = ends). [ ]: non-standard residue; d: D form. The star is where a group is joined. ξ: configuration not given here. ξDab(CH2SO3H) = NC(CCNCS(=O)(=O)O)C(=O)O; Heptanoyl(6-Me) = CC(C)CCCCC(=O)*; Dab = NCC[CH](N)C(=O)O

Test: chemical genetic growth profiling, strain panel (AID 1159580);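 also: tested at 20 µM; growth read once vehicle control cultures reached saturation at 30 °C; 1 = growth at the plate median or of vehicle wells; lower values mean less growth of the strain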
Details: S. cerevisiae deletion strains, growth OD

Measured: normalized growth

CCC(C)C1NC(=O)C(CCNCS(=O)(=O)O)NC(=O)C(NC(=O)C(CCNCS(=O)(=O)O)NC(=O)C(NC(=O)C(CCNCS(=O)(=O)O)NC(=O)CCCCC(C)C)C(C)O)CCNC(=O)C(C(C)O)NC(=O)C(CCNCS(=O)(=O)O)NC(=O)C(CCNCS(=O)(=O)O)NC(=O)C(C(C)CC)NC1=O (stereo unspecified) ({Heptanoyl(6-Me)}-[ξDab(CH2SO3H)]T[ξDab(CH2SO3H)][Dab][ξDab(CH2SO3H)]II[ξDab(CH2SO3H)][ξDab(CH2SO3H)]T; lactam 4-C; configuration not given here)
inactive: locus YAL013W, strain DEP1, active compounds read low 1 | locus YAL021C, strain ccr4, active compounds read low 0.93 | locus YAL026C, strain drs2, active compounds read low 0.989 | locus YAL030W, strain snc1, active compounds read low 0.99 | locus YBL061C, strain skt5, active compounds read low 0.981 | locus YBR009C, strain hhf1, active compounds read low 0.971 | locus YBR021W, strain FUR4, active compounds read low 1.02 | locus YBR023C, strain chs3, active compounds read low 0.985 | locus YBR171W, strain sec66, active compounds read low 0.995 | locus YBR229C, strain ROT2, active compounds read low 0.987 | locus YBR231C, strain swc5, active compounds read low 1 | locus YBR279W, strain paf1, active compounds read low 1 | locus YCL011C, strain gbp2, active compounds read low 0.996 | locus YCL016C, strain dcc1, active compounds read low 0.994 | locus YCL029C, strain bik1, active compounds read low 0.955 | locus YCL061C, strain MRC1, active compounds read low 0.996 | locus YCL069W, strain vba3, active compounds read low 0.978 | locus YCR088W, strain abp1, active compounds read low 0.976 | locus YDL005C, strain med2, active compounds read low 1.01 | locus YDL035C, strain GPR1, active compounds read low 0.989 | locus YDL040C, strain nat1, active compounds read low 0.972 | locus YDL074C, strain BRE1, active compounds read low 1 | locus YDL101C, strain DUN1, active compounds read low 0.992 | locus YDL134C, strain PPH21, active compounds read low 0.993 | locus YDL185W, strain tfp1, active compounds read low 0.935 | locus YDL192W, strain arf1, active compounds read low 0.965 | locus YDR001C, strain nth1, active compounds read low 0.992 | locus YDR069C, strain doa4, active compounds read low 0.961 | locus YDR101C, strain arx1, active compounds read low 0.983 | locus YDR137W, strain rgp1, active compounds read low 1.03 | locus YDR150W, strain NUM1, active compounds read low 0.97 | locus YDR159W, strain sac3, active compounds read low 0.95 | locus YDR162C, strain NBP2, active compounds read low 0.98 | locus YDR195W, strain ref2 0.946 | locus YDR297W, strain sur2, active compounds read low 0.998 | locus YDR318W, strain mcm21, active compounds read low 0.956 | locus YDR334W, strain swr1, active compounds read low 0.959 | locus YDR335W, strain msn5, active compounds read low 0.984 | locus YDR388W, active compounds read low 0.972 | locus YDR392W, strain spt3, active compounds read low 1.02 | locus YDR502C, strain sam2, active compounds read low 0.976 | locus YEL003W, strain gim4, active compounds read low 0.996 | locus YEL037C, strain rad23, active compounds read low 0.969 | locus YEL061C, strain CIN8 (second series), active compounds read low 0.978 | locus YEL061C, strain CIN8, active compounds read low 0.982 | locus YER015W, strain faa2, active compounds read low 0.996 | locus YER016W, strain bim1, active compounds read low 0.997 | locus YER110C, active compounds read low 0.98 | locus YER111C, strain swi4, active compounds read low 1 | locus YER155C, strain BEM2 (second series), active compounds read low 1.01 | locus YER155C, strain BEM2, active compounds read low 0.984 | locus YER167W, strain BCK2, active compounds read low 0.964 | locus YFR010W, strain ubp6, active compounds read low 0.979 | locus YGL078C, strain dbp3, active compounds read low 0.968 | locus YGL086W, strain mad1, active compounds read low 0.972 | locus YGL167C, strain pmr1, active compounds read low 0.967 | locus YGL173C, strain kem1, active compounds read low 0.984 | locus YGL227W, strain vid30, active compounds read low 0.988 | locus YGL240W, strain doc1, active compounds read low 1 | locus YGL248W, strain PDE1, active compounds read low 0.988 | locus YGL253W, strain hxk2, active compounds read low 0.993 | locus YGR078C, strain PAC10, active compounds read low 0.999 | locus YGR135W, strain pre9, active compounds read low 0.988 | locus YGR229C, strain SMI1, active compounds read low 1.01 | locus YGR252W, strain gcn5, active compounds read low 1.1 | locus YHR013C, strain ard1, active compounds read low 0.978 | locus YHR027C, strain rpn1, active compounds read low 1 | locus YHR030C, strain SLT2, active compounds read low 0.98 and 1.01 | locus YHR079C, strain IRE1 (second series), active compounds read low 0.966 | locus YHR079C, strain IRE1, active compounds read low 0.971 | locus YHR094C, strain hxt1, active compounds read low 0.952 | locus YHR129C, strain ARP1, active compounds read low 0.98 | locus YHR142W, strain chs7, active compounds read low 0.982 | locus YHR200W, strain rpn10, active compounds read low 0.951 | locus YIL066C, strain RNR3, active compounds read low 0.977 | locus YIL073C, strain SPO22, active compounds read low 0.975 | locus YIL125W, strain kgd1, active compounds read low 0.969 | locus YIR030C, strain dcg1, active compounds read low 0.967 | locus YJL092W, strain hpr5, active compounds read low 0.987 | locus YJL095W, strain BCK1 (second series), active compounds read low 0.987 | locus YJL095W, strain BCK1, active compounds read low 0.974 and 0.981 | locus YJL115W, strain asf1, active compounds read low 0.975 | locus YJL129C, strain trk1, active compounds read low 1.08 | locus YJL134W, strain LCB3, active compounds read low 0.976 | locus YJL154C, strain vps35, active compounds read low 0.98 | locus YJL164C, strain tpk1, active compounds read low 0.994 | locus YJL166W, strain qcr8, active compounds read low 0.986 | locus YJL168C, strain set2, active compounds read low 0.966 | locus YJL187C, strain SWE1 (second series), active compounds read low 0.978 | locus YJR043C, strain POL32, active compounds read low 1 | locus YJR066W, strain TOR1, active compounds read low 0.97
